# High-throughput results as filed in PubChem.
# Peg3 prom inh: inhibitors of Peg3 promoter; hit rate 1.7% among 360,000; HeLa PEG-Prom luciferase reporter, luminescence, overnight; inhibition, % at 20 µM;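 active means inhibition of at least 50% at 20 µM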
# KKLEB tox: reduces viability of KKLEB cystic fibrosis airway cells; KKLEB CF airway cells viability, ATPlite luminescence, overnight; stronger effect = lower value; cells stimulated with P. aeruginosa culture filtrate; activity change (cytotoxicity), % at 5 µM; hit rate 0.36% among 360,000; AID 602141;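 active means corrected activity change at or below -50% at 5 µM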
# ABHD5-PLIN5 inh: ABHD5-PLIN5 protein interaction inhibition | Q00G26+Q8WTS1 | Split G. princeps luciferase complementation, luminescence, 4 h | inhibition, % at 4 µM | hit rate 0.78% among 360,000 | AID 602281;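 active means inhibition above the mean inhibition across every tested compound plus 3 SD, cut at about 22% in these data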;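 further: 0% = DMSO only wells and the 100% control is not disclosed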
# Mdm2 MdmX PPI: inhibitors of human Mdm2/MdmX interaction; O15151+Q00987; AID 485346; SaOS-2 split-luciferase Mdm2/MdmX complementation, luminescence; hit rate 3% among 330,000; inhibition, % at 8 µM;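 active means inhibition of at least 50% at 8 µM in the primary screen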
# HIF-2a inh: HIF-2a inhibition. 786-0 RCC cells HIF-2a reporter, luciferase luminescence, overnight. inhibition, % at 18.8 µM. hit rate 0.72% among 360,000. AID 624352;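 active means inhibition of the luminescence signal of 40% or more relative to plate controls, in a single-dose primary screen at 18.75 µM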
# CF NFkB inh: cystic fibrosis NF-kB activation inhibition; KKLEB NF-kB-GFP reporter, PAF-induced, GFP fluorescence overnight; inhibition, % at 5 µM; hit rate 0.86% among 360,000; AID 588850;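 active means at least 50% inhibition at 5 µM, scaled per plate between neutral and stimulator controls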;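 further: PAF is a Pseudomonas aeruginosa culture filtrate used as stimulus; plate controls were PAF-stimulated DMSO wells for no effect and unstimulated DMSO wells for full effect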
# Mdm2 MdmX conf: confirmation of human Mdm2/MdmX interaction inhibitors. shares compounds with Mdm2 MdmX PPI. Mdm2-MdmX binding, luminescent assay. inhibition, % at 8 µM. hit rate 55% among 10,000. AID 489028; in the data active means inhibition above about 40%
# Full FLuc ctr: counter-screen for Mdm2/MdmX inhibitors: full-length luciferase; shares compounds with Mdm2 MdmX PPI; SaOS-2 full-length luciferase counterscreen, luminescence; inhibition, % at 8 µM; hit rate 77% among 6,200;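 active means mean inhibition at 8 µM reaching about 37%, which flags the compound as non-specific, limit read from the data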;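 further: p53-null SaOS-2 cells with luciferase driven by a doxycycline-inducible promoter; compound on cells about two nights before reading with doxycycline added after day one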
# * hit, by the source's call; / = not tested or not shown. Sampled rows, rich in hits. Any-hit rate of the full collection: about 4.6%.
SMILES,Peg3 prom inh,KKLEB tox,ABHD5-PLIN5 inh,Mdm2 MdmX PPI,HIF-2a inh,CF NFkB inh,Mdm2 MdmX conf,others
O=C(CSc1nc2ccccc2c(=O)n1-c1ccc(F)cc1)Nc1ccc(N2CCOCC2)cc1,14,7,-6,-25,7,-16,/,
CC[C@@]1(C(=O)OC)N[C@H](CN(C)C(=O)Nc2ccc(Cl)cc2)[C@@H]2C(=O)N(Cc3ccccc3)C(=O)[C@@H]21,14,18,-4,64*,7,-4,57*,Full FLuc ctr=51*
CN1CCCC(CC2c3ccccc3Sc3ccccc32)C1 (configuration not stated),60*,26,15,59*,-8,28,39,Full FLuc ctr=65*
Cc1ccc(S(=O)(=O)N(CC(=O)N/N=C/c2cccc(Cl)c2)c2cccc3cccnc23)cc1,-8,5,-6,66*,15,3,23,
O=C(Cc1cccc(NC(=O)C2CCCN(C(=O)C3CCCCC3)C2)c1)Nc1ccc(C(=O)N2CCCCC2)cc1 (configuration not stated),-21,3,5,/,-2,12,/,
O=C1C2C3C=CC(O3)C2C(=O)N1N=Cc1cccc2ccccc12 (configuration not stated),-111,-2,4,/,-88,-21,/,
Cc1cccc(/C(N)=N/OC(=O)N2CCOCC2)c1,-94,-4,-3,86*,-77,-38,49*,Full FLuc ctr=105*
COc1ccc(Sc2nnc(-c3ccccc3)cc2C#N)cc1,13,1,10,26,1,2,/,
CCOC(=O)[C@]12CCCC=C1N(Cc1ccc3c(c1)OCO3)C(=O)[C@H](CC(=O)NCc1ccc(OC)c(OC)c1)C2,/,/,4,/,6,/,/,
CCc1ccc(NC(=O)CSc2nc3ccccc3c(=O)n2CCCC(=O)N2CCCC2)cc1,40,-16,-2,52*,-14,16,49*,Full FLuc ctr=42*
CC(=O)NC(c1cc(Cl)c2cccnc2c1O)C(C)C (configuration not stated),37,-18,-4,66*,15,23,43*,Full FLuc ctr=37*
Cc1ccc([N+](=O)[O-])cc1NC(=O)Nc1cccc(F)c1,38,5,1,59*,-22,-6,27,
CN(C)c1ccc(/C=C2\SC(=O)N(CC(O)Cn3c4ccccc4c4ccccc43)C2=O)cc1 (configuration not stated),-11,-22,-8,28,-3,4,/,
O=C(Oc1ccc2ccccc2c1Br)N1CCCCCC1,-182,-13,-1,59*,-131,-7,42*,Full FLuc ctr=150*
Cc1ccc(-c2cc3onc(-c4ccccc4)c3c(=O)n2C)cc1,-5,-32,-4,73*,18,-2,74*,Full FLuc ctr=103*
Cc1ccn2c(NC3CCCC3)c(-c3ccccn3)nc2c1,-24,-4,4,74*,-191,6,43*,Full FLuc ctr=43*
Cc1c(Cl)cccc1N=C1NC(=O)CS1,12,-10,4,/,14,-18,/,
O=C(C(=O)N1CCN(c2ccncc2)CC1)c1cccc(Br)c1,/,/,-8,/,16,/,/,
COc1ccc(-c2noc(CSc3nc4sc(C)c(C)c4c(=O)n3-c3ccccc3)n2)cc1OC,-1,-25,1,50*,16,9,32,
CCCCCCN[C@H]1CCC2C3CC=C4C[C@@H](O)CC[C@]4(C)C3CC[C@@]21C (some centres not stated),18,0,-4,35,7,21,/,
CCCCOc1ccc(-c2cc(C(=O)NNC(=S)NCC)c3ccccc3n2)cc1,-37,-89*,-10,80*,-44,67*,74*,Full FLuc ctr=127*
COc1cc2oc(=O)cc(-c3cccc(-c4cccc(C)c4)c3)c2c(OC)c1OC,27,-35,-9,62*,31,27,18,
CC(=O)c1c(C)[nH]c(C(=O)CN2CCN(S(=O)(=O)c3ccccc3[N+](=O)[O-])CC2)c1C,23,-3,-1,20,4,-10,/,
O=C(/C=C/c1c(F)cccc1Cl)Nc1ncccn1,-214,-5,-1,-53,-159,0,/,
CSC(=S)NCc1cccnc1,47,-4,-4,79*,10,24,73*,Full FLuc ctr=39*
SMILES,Peg3 prom inh,KKLEB tox,ABHD5-PLIN5 inh,Mdm2 MdmX PPI,HIF-2a inh,CF NFkB inh,Mdm2 MdmX conf,others
CN(Cc1ccccc1)C(=O)c1csc([C@@H]2O[C@H](CO)[C@H](O)[C@H](O)[C@H]2O)n1,-8,-8,2,/,-9,-6,/,
Cc1[nH]c2ccccc2c1CCNC(=O)c1ccc2c(c1[N+](=O)[O-])C(=O)c1ccccc1C2=O,101*,-16,11,69*,-29,-11,20,
CN(C)S(=O)(=O)c1cc(NC(=O)CN2CCN(c3ccccc3F)CC2)ccc1Cl,15,7,-1,9,9,-2,/,
COc1ccccc1/C=C/C(=O)NCC(=O)N/N=C/c1cc(Br)ccc1OC,14,6,5,33,19,-19,/,
CCCCCC(O)CCCC(=O)O (configuration not stated),6,10,-8,/,11,-13,/,
Cc1oc(-c2ccc(Cl)cc2)nc1CN1CCC(C(=O)NCCCN2CCOCC2)CC1,-7,-7,2,22,3,15,/,
CCN1CCCC1CNC(=O)c1cc2c(-c3ccc(Cl)cc3)nn(C)c2s1 (configuration not stated),32,-17,2,65*,19,-14,11,
COc1ccc(-c2csc(/C(C#N)=C/Nc3ccc4c(c3)OCCO4)n2)cc1,28,-64*,0,52*,3,62*,8,
CC(CCC(=O)NN)C1CCC2C3CCC4CC(O)CCC4(C)C3CCC12C (configuration not stated),-19,7,-2,/,5,-26,/,
CC(=O)Oc1c(-c2ccc(Br)o2)oc2ccccc2c1=O,17,5,-4,93*,12,-5,41*,Full FLuc ctr=30
O=C(CN1CCCC1)N/N=C/c1c(O)ccc2ccccc12,32,7,-5,72*,-3,3,76*,Full FLuc ctr=39*
Cc1ccc(NC(=O)c2oc3ccc(S(=O)(=O)N4CCOCC4)cc3c2C)c(C)c1,-4,9,13,23,15,12,/,
C=CCn1c(SCc2c(C)noc2C)nc2sc(C)c(C)c2c1=O,20,-14,-8,56*,-17,7,60*,Full FLuc ctr=49*
CC(C)C[C@H]1CNC(=S)N1CC1CCN(CCCCc2ccccc2)CC1,-3,-5,-3,/,-6,5,/,
COc1cc(/C=C(\C#N)c2ccccn2)ccc1OCC(=O)Nc1cccc(C(F)(F)F)c1,10,-3,6,61*,4,0,52*,Full FLuc ctr=57*
COc1ccc(C(=O)NCCN2CCC(n3c(=O)[nH]c4ccccc43)CC2)cc1F,/,/,0,/,4,/,/,
